Measurements: PubChem BioAssay AID624100 (ICCB-Longwood Screening Facility, Harvard Medical School, 2012)
The list shows a part of the results. Values without a mark were called inactive. Activity calls are given as the source filed them.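 How the source made its calls: active means average inhibition over replicates above about 50%, so the earlier screening hit is confirmed (limit read from the data); inactive means the rest, counted as false positives.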

Biological target: Ubiquitin carboxyl-terminal hydrolase isozyme L5 (Homo sapiens) (UniProt Q9Y5K5)
Sequence (Q9Y5K5 whole entry, looked up): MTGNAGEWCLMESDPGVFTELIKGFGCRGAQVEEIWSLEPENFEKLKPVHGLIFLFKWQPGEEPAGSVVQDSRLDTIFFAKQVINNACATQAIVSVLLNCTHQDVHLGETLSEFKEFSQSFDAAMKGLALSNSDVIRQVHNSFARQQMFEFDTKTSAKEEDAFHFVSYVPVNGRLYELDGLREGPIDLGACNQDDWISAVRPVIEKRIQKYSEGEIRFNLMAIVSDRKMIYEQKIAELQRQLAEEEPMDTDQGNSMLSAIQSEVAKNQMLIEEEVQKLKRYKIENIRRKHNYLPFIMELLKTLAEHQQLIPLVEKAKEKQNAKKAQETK
Test: proteasome-bound UCH37 Ub-AMC cleavage inhibition – biochemical, Ub-AMC cleavage rate, fluorescence, confirmation (AID 624100);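 further: based on cleavage rate fitted by regression over a 30 min kinetic read; 0% = proteasome plus Ub-AMC and 100% = Ub-AMC without proteasome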
Conditions: at 20 µM, active compounds read high

| SMILES | inhibition |
| --- | --- |
| O=c1ccc2c(-c3ccccc3S(=O)(=O)O)c3ccc(O)c(O)c3oc-2c1O | 36.2% |
| COc1cc(NC(=O)COC(=O)c2ccc([N+](=O)[O-])s2)cc(OC)c1OC | 14.6% |
| O=C(NC1CCCC1)C(c1ccc(N2CCOCC2)cc1)N(C(=O)c1ccco1)c1ccccc1F (stereo not given) | 4.55% |
| O=C(/C=C/c1ccccc1)c1ccoc1 | 8.47% |
| CCOC(=O)c1c(C)[nH]c2c1-c1ccccc1C(=O)C2=O | 90.1% (active) |
| CCN(CC)CCCC(C)n1c2nc(=O)[nH]c(=O)c-2nc2cc(Cl)ccc21 (stereo not given) | 85.1% (active) |
| COCCN1C=C2C(=O)C(C)(OC(=O)C3CCCC3)C(=O)C=C2C=C1c1ccsc1 (stereo not given) | 24.9% |
| N#C/C(=C/c1ccc(N2CCOCC2)o1)C(=O)N1CCOCC1 | 29.8% |
| Cn1ccc(=Nc2ccc(NC(=O)c3ccc(N=c4ccn(C)c5ccc([N+](=O)[O-])cc45)cc3)cc2)cc1 | 71.3% (active) |
| CCCCCCCCn1c2c(c(=N)c3c1CCC3)CCCC2 | 42.2% |
| O=C(O)C(c1ccccc1)N1C(=O)/C(=C\c2ccc(-c3cccc(Cl)c3)o2)SC1=S (stereo not given) | 67.4% (active) |
| COc1cccc(C2/C(=C(/O)c3ccc(F)cc3)C(=O)C(=O)N2CCN(C)C)c1 (stereo not given) | 12.7% |
| CC(C)NC(=O)/C(C#N)=C\c1ccc(N(C)C)c(Br)c1 | 9.32% |
| COc1ccc(S(=O)(=O)/N=C2\C=C(NS(=O)(=O)c3ccccc3)C(=O)c3ccccc32)cc1 | 83.7% (active) |
| COc1ccc(Cn2nnc3c(=O)[nH]c(C4CCN(C(=O)c5ccccc5Cl)CC4)nc32)cc1 | 17.8% |
| O=C(OCC(=O)N1CCN(c2ccccc2)CC1)c1ccc([N+](=O)[O-])s1 | 22.8% |
| CC1CCCN(C(=O)c2ccc3c(c2)C(=O)N(CCC2=CCCCC2)C3=O)C1 (stereo not given) | 61% (active) |
| O=C1C(Cl)=C(Oc2ccccc2)C(=O)c2ccccc21 | 95.2% (active) |
| CC(C)CC[n+]1ccn(C2=C([O-])c3ccccc3C(=O)/C2=N\S(=O)(=O)c2ccccc2)c1 | 29.9% |
| Cc1[nH][nH]c(=O)c1C(c1ccc(-c2ccc(Cl)cc2)o1)c1c(C)[nH][nH]c1=O | 6.33% |
| O=C1Nc2ccc([N+](=O)[O-])cc2C1=Nc1cccc(CO)c1 | -1.27% |
| Cc1ccc(Nc2cc(C)nc3c(C)ccc([N+](=O)[O-])c23)cc1 | 0.827% |
| CC(=O)N1C(=O)/C(=C2\SC(=S)N(NC(=O)c3ccc(O)cc3)C2=O)c2ccccc21 | 63.5% (active) |
| COC1=C(N2CCOCC2)C(=O)c2ccccc2C1=O | 12.6% |
| CC(OC(=O)c1c(F)cccc1F)C(=O)NCCC1=CCCCC1 (stereo not given) | 32.7% |
